Records with an inconclusive call do not appear. The source made the active and inactive calls. The call rests on the fitted dose curve; in most records, active means well fitted curve in the direction sought with a large enough effect; inconclusive means small, poorly fitted or top-dose-only effect, or another doubt; inactive means no such curve, though single readings can be large; an effect the other way counts as inactive or inconclusive.
Key:
CRL-7250 = normal cell line; assay: Cytotoxic Profiling of Annotated Libraries Using Quantitative High-Throughput Screening (AID 1296008); conditions: Five cell lines viability, CellTiter-Glo ATP luminescence, 48-72 h; max response: hits give low values; further: nearly all actives have a fitted effect of over 60% in size; on max response: on the % scale 0 is the no-effect control and ±100 the full control effect
Outline: (§1)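 Cells exposed to compounds for 48 or 72 hr at 37 degrees Celsius. Viability read as ATP-coupled luminescence with CellTiter-Glo after 10 min at room temperature.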

HEK293 = assay: as above; conditions: Five cell lines viability, CellTiter-Glo ATP luminescence, 48-72 h; max response: hits give low values
Outline: as §1

HaCat [1] = assay: as above; conditions: Five cell lines viability, CellTiter-Glo ATP luminescence, 48-72 h; max response: hits give low values
Outline: as §1

KB-3-1 = assay: as above; conditions: Five cell lines viability, CellTiter-Glo ATP luminescence, 48-72 h; max response: hits give low values
Outline: as §1

NIH3T3 [2] = assay: as above; conditions: Five cell lines viability, CellTiter-Glo ATP luminescence, 48-72 h; max response: hits give low values
Outline: as §1

HACAT [3] = assay: qHTS assay to identify novel small-molecules to repurpose for Merkel cell carcinoma treatment (AID 1296009); conditions: MCC and control cell lines, CellTiter-Glo viability, 72 h; at 44.8 µM (top of the series) unless noted; further: nearly all actives have a fitted effect of over 60% in size
Outline: (§2)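 CellTiter-Glo luminescence after 72 hr compound exposure at 37 degree celsius gave cell viability. Libraries NPC and MIPE were run as 8- and 11-point dose responses; RLUs normalized to DMSO (negative) and no-cell (cytotoxicity) controls.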

NIH3T3 [4] = assay: as above; conditions: MCC and control cell lines, CellTiter-Glo viability, 72 h; at 44.8 µM (top of the series) unless noted
Outline: as §2

C33A = assay: Primary qHTS to identify gynecologic anti-cancer compounds using libraries of approved drugs and bioactive compounds (AID 1345084); conditions: Gynecologic cancer cell panel viability, ATPlite luminescence, 48 h; series mostly up to 57.5 µM; further: on the % scale 0 is the no-effect control and ±100 the full control effect; nearly all actives have a fitted effect of over 55% in size
Outline: (§3)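 ATP-based viability (ATPlite), 1,000 cells/well, 16 h pre-incubation, 48 h compound at 37 C, 5% CO2, 15 min RT before read.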

CASKI = assay: as above; conditions: Gynecologic cancer cell panel viability, ATPlite luminescence, 48 h; series mostly up to 57.5 µM
Outline: as §3

Es-2 = assay: as above; conditions: Gynecologic cancer cell panel viability, ATPlite luminescence, 48 h; series mostly up to 57.5 µM
Outline: as §3

HeLa = assay: as above; conditions: Gynecologic cancer cell panel viability, ATPlite luminescence, 48 h; series mostly up to 57.5 µM
Outline: as §3

Hek293T = assay: as above; conditions: Gynecologic cancer cell panel viability, ATPlite luminescence, 48 h, control line for the selectivity index; series mostly up to 57.5 µM
Outline: as §3

JEG-3 = assay: as above; conditions: Gynecologic cancer cell panel viability, ATPlite luminescence, 48 h; series mostly up to 57.5 µM
Outline: as §3

CAOV3 = assay: as above; conditions: Gynecologic cancer cell panel viability, ATPlite luminescence, 48 h; series mostly up to 57.5 µM
Outline: as §3

CO[C@H]1c2cc(C(C)C)c(O)c(O)c2[C@@]23CCCC(C)(C)C2[C@@H]1OC3=O (stereo not given in full)
inactive: outcome (CRL-7250) | max response (HEK293) -7.48% | outcome (HaCat [1]) | outcome (KB-3-1) | outcome (NIH3T3 [2]) | outcome (HACAT [3]) | outcome (NIH3T3 [4]) | Potency (C33A) | outcome (CASKI) | Potency (Es-2) | Potency (HeLa) | Potency (Hek293T) | Potency (JEG-3)

CC1=CC(=O)[C@]2(O[C@@H]3O[C@@H](C)[C@H](O)[C@@H](O)[C@H]3O)C=CO[C@@H](O[C@@H]3O[C@H](CO)[C@@H](O)[C@H](O)[C@H]3O)[C@H]12
inactive: outcome (CRL-7250) | max response (HEK293) -3.6% | outcome (HaCat [1]) | outcome (KB-3-1) | outcome (NIH3T3 [2]) | outcome (HACAT [3]) inactive [at 17.4 µM] | outcome (NIH3T3 [4]) inactive [at 17.4 µM] | Potency (C33A) | outcome (CASKI) | Potency (Es-2) | Potency (HeLa) | Potency (Hek293T) | Potency (JEG-3)

CC(=O)NC1CC(=O)C23C(=O)NC(Cc4c[nH]c5ccccc45)C2C(C)=C(C)C(O)C3/C=C/CC(C)/C=C(/C)C(O)C1O (stereo not given)
inactive: max response (CRL-7250) -0.702% | max response (HEK293) 4.13% | outcome (HaCat [1]) | max response (KB-3-1) 0.623% | outcome (NIH3T3 [2]) | outcome (HACAT [3]) inactive [at 17.4 µM] | outcome (NIH3T3 [4]) inactive [at 17.4 µM] | Potency (C33A) | outcome (CASKI) | Potency (Es-2) | Potency (HeLa) | Potency (Hek293T) | Potency (JEG-3)

C[C@@H]1C[C@@H](O)[C@@]23CO[C@]2(CO)C[C@@H](O)CC3[C@@]12CC(c1ccoc1)OC2=O (stereo not given in full)
inactive: max response (CRL-7250) -3.28% | max response (HEK293) 0.731% | outcome (HaCat [1]) | outcome (KB-3-1) | outcome (NIH3T3 [2]) | outcome (HACAT [3]) | outcome (NIH3T3 [4]) | Potency (C33A) | outcome (CASKI) | Potency (Es-2) | Potency (HeLa) | Potency (Hek293T) | Potency (JEG-3)

CC1CCC2(C(=O)OC3OC(CO)C(O)C(O)C3O)CCC3(C)C(=CCC4C5(C)CCC(O)C(C)(CO)C5CCC43C)C2C1(C)O (stereo not given)
inactive: outcome (CRL-7250) | max response (HEK293) -1.85% | outcome (HaCat [1]) | outcome (KB-3-1) | outcome (NIH3T3 [2]) | outcome (HACAT [3]) inactive [at 17.4 µM] | outcome (NIH3T3 [4]) inactive [at 17.4 µM] | Potency (C33A) | outcome (CASKI) | Potency (Es-2) | Potency (HeLa) | Potency (Hek293T) | Potency (JEG-3)

CCNC(=O)C1CC(F)(c2ccc(CN3CCCC3)c(F)c2)C1 (stereo not given)
inactive: outcome (CRL-7250) | max response (HEK293) -0.849% | outcome (HaCat [1]) | max response (KB-3-1) 3.84% | outcome (NIH3T3 [2]) | outcome (HACAT [3]) | outcome (NIH3T3 [4]) | Potency (C33A) | outcome (CASKI) | Potency (Es-2) | Potency (HeLa) | Potency (Hek293T) | Potency (JEG-3)

CC(=O)O[C@@H]1CC2C(C)(C)C(=O)C=C[C@]2(C)C2CC[C@]3(C)C(=CC(=O)[C@@H]3c3ccoc3)[C@@]21C (stereo not given in full)
inactive: max response (CRL-7250) 0.62% | max response (HEK293) -22.3% | outcome (HaCat [1]) | outcome (KB-3-1) | max response (NIH3T3 [2]) 0.533% | outcome (HACAT [3]) inactive [at 17.4 µM] | Potency (C33A) | Potency (CAOV3) | outcome (CASKI) | Potency (Es-2) | Potency (HeLa) | Potency (Hek293T) | Potency (JEG-3)

O=C(O)c1cc(O[C@@H]2O[C@H](CO)[C@@H](O)[C@H](O)[C@H]2O)ccc1O
inactive: max response (CRL-7250) -1.11% | max response (HEK293) -8.21% | outcome (HaCat [1]) | max response (KB-3-1) 1.47% | outcome (NIH3T3 [2]) | outcome (HACAT [3]) | outcome (NIH3T3 [4]) | Potency (C33A) | outcome (CASKI) | Potency (Es-2) | Potency (HeLa) | Potency (Hek293T) | Potency (JEG-3)

COc1cc(C2OCC3(O)C(c4ccc(O[C@@H]5O[C@H](CO)[C@@H](O)[C@H](O)[C@H]5O)c(OC)c4)OCC23O)ccc1O (stereo not given in full)
inactive: outcome (CRL-7250) | max response (HEK293) -0.768% | outcome (HaCat [1]) | max response (KB-3-1) 7.65% | outcome (NIH3T3 [2]) | outcome (HACAT [3]) inactive [at 17.4 µM] | outcome (NIH3T3 [4]) inactive [at 17.4 µM] | Potency (C33A) | outcome (CASKI) | Potency (Es-2) | Potency (HeLa) | Potency (JEG-3)

OC[C@H]1O[C@@H](OCCc2ccccc2)[C@H](O[C@@H]2OC[C@@H](O)[C@H](O)[C@H]2O)[C@@H](O)[C@@H]1O
inactive: outcome (CRL-7250) | max response (HEK293) 4.26% | outcome (HaCat [1]) | max response (KB-3-1) 9.19% | outcome (NIH3T3 [2]) | outcome (HACAT [3]) inactive [at 17.4 µM] | outcome (NIH3T3 [4]) inactive [at 17.4 µM] | Potency (C33A) | outcome (CASKI) | Potency (Es-2) | Potency (HeLa) | Potency (Hek293T) | Potency (JEG-3)

Cc1ccc(-c2c(-c3nn(C)c4ncnc(N5CC[C@H](N6CCCCC6)C5)c34)cnn2C)cc1
inactive: max response (CRL-7250) -0.469% | max response (HEK293) -5.54% | outcome (HaCat [1]) | max response (KB-3-1) -0.872% | outcome (NIH3T3 [2]) | outcome (HACAT [3]) | outcome (NIH3T3 [4]) | Potency (C33A) | outcome (CASKI) | Potency (Es-2) | Potency (HeLa) | Potency (Hek293T) | Potency (JEG-3)

COc1cccc(C(=O)NCCNc2nc3cc(C)cc(C)c3cc2C#N)c1
inactive: max response (CRL-7250) -1.46% | max response (HEK293) -19% | outcome (HaCat [1]) | max response (KB-3-1) 5.87% | max response (NIH3T3 [2]) -4.31% | outcome (HACAT [3]) | Potency (C33A) | Potency (CAOV3) | outcome (CASKI) | Potency (Es-2) | Potency (HeLa) | Potency (Hek293T) | Potency (JEG-3)

From PubChem BioAssay (NCATS)
